Compound activity deposited in PubChem by University of Kansas High Throughput Screening Laboratory.
Sampled rows, rich in hits. Any-hit rate of the full collection: about 3.5%.
mHTT-CaM PPI inh: mutant huntingtin-calmodulin interaction inhibitors – biochemical, AlphaScreen, primary screen; 3.6% of 190,000 active; AlphaScreen His-mHTT/GST-CaM binding, luminescence; P42858; inhibition, % at 15 µM
Pf apPOL block: Pf-apPOL inhibitors, biochemical, fluorescence. 0.25% of 210,000 active. AID 1794808, 2022. inhibition, % at 10 µM. Plasmodium falciparum apicoplast DNA polymerase (apPOL). Recombinant Pf-apPOL, molecular beacon fluorescence, 1.5 h
Numbers stand for hits; . = inactive; / = no result shown; ! = not active in a repeat. No stated cut-off is given here; in the data, active means inhibition above about 50%; inactive means the rest.

SMILES	mHTT-CaM PPI inh	Pf apPOL block
Cc1cccc(-n2nc3c(c2NC(=O)/C=C/c2ccco2)CSC3)c1C	95.0	.
Cc1ccccc1CNC(=O)C1(C)CCCN(S(=O)(=O)c2cccc(Cl)c2C)C1 (centres undefined)	61	.
COc1cc(C(=O)Nc2cccc(NC(=O)c3ccccc3)c2)cc(OC)c1OC	52.3	.
COc1cc(/C=C/c2ccc3cccc(OC)c3n2)cc2c1OCO2	.	.
Cc1[nH]nc2c1C(c1ccc3c(c1)OCO3)C(C#N)=C(N)O2 (centres undefined)	.	.
O=C1CCN(CCc2ccccc2)CCN1[C@H](CSc1ccc(Br)cc1)c1ccccc1	.	.
Cc1cc(O)c(C(C)C)cc1NC(=O)c1ccc(Cl)cc1	.	.
CCCN(CC1CC1)c1cc2c(c3c1ccn3C)C1CCC2C1 (centres undefined)	73.9	.
CC(C)c1noc(C2CCCN2Cc2ccccn2)n1 (centres undefined)	56.8	.
COc1ncnc2c1C(c1cccc([N+](=O)[O-])c1)c1c(OC)ncnc1O2	.	.
COc1ccc(NC(=O)N2CCc3c(c(COc4ccc(F)cc4)nn3C)C2)cc1F	.	.
COc1cccc2c1OC1(CCC(C)CC1)N1N=C(c3cccs3)CC21 (centres undefined)	.	.
Cc1cccc(NC(c2ccccc2[N+](=O)[O-])c2ccc3ccc(C)nc3c2O)n1 (centres undefined)	75.0	.
Cc1cccnc1NC(=O)c1c(O)c2cccc3c2n(c1=O)CC3	80.0	.
CCOc1ccc(Nc2cc(N3CCOCC3)c3noc4c3c2C(=O)c2ccccc2-4)cc1	.	.
COc1ccc(-c2ccccc2)cc1NCc1ccccn1	72	.
COc1ccc(C=C2Oc3c(ccc(OCC(N)=O)c3C)C2=O)cc1	.	.
CC(C)N(C(=O)c1ccccc1F)C(C)C	81.7	.
CCN(C)C1=Nc2ccccc2Oc2ccc(NC(=O)C(C)C)cc21	.	.
OCCSc1ccc(Cl)cn1	/	.
Cc1ccc(S(=O)(=O)N2CCc3nc(NC(=O)c4cccs4)sc3C2)cc1	.	.
CCC(CO)NCC(O)Cn1c(C)c(C)c2ccccc21 (centres undefined)	.	.
CC(C)CNC(=O)C1CCN(C2CCN(C(=O)c3cccs3)CC2)CC1	.	.
COc1ccc(C(CCN2CCCC(C)C2)c2c(OC)cc(OC)c3c2OC(=O)CC3c2cc(OC)c(OC)c(OC)c2)cc1 (centres undefined)	53.6	.
CC1=NN(c2ccccc2)C(=O)/C1=C/c1ccc(-c2ccc([N+](=O)[O-])cc2)o1	.	.
SMILES	mHTT-CaM PPI inh	Pf apPOL block
CCc1cc(-c2n[nH]c(C)c2Oc2ccccc2)c(O)cc1O	81	.
CCC1CN2C=NC(N3CCN(C(=O)NCc4cccc(F)c4)CC3)=CC2=N1 (centres undefined)	.	.
COc1ccc(CNC(=O)[C@@H]2CC=C[C@@H]3CCN(Cc4ccc(OC)c(OC)c4)C(=O)[C@@H]32)cc1	.	.
COc1ccc(OC)c(CN2CCc3nc(Nc4ccc5c(c4)OCCO5)ncc3C2)c1	50.0	.
N#CC1=C(N)n2c(s/c(=C\c3ccsc3)c2=O)=C(C#N)C1c1ccsc1 (centres undefined)	70.0	.
CC1(C(=O)NCc2ccccc2)CCCN(S(=O)(=O)c2ccc(F)c(Cl)c2)C1 (centres undefined)	66	.
O=C(Cc1cccc(F)c1)Nc1nnc(C2CC(=O)N(c3ccc(Cl)cc3)C2)o1 (centres undefined)	.	.
COCCN=C1Nc2ccccc2NC12CCCN(C(=O)c1ccccc1Cl)C2 (centres undefined)	.	.
CCc1cccc(N=c2oc3c(C)ncc(CO)c3cc2C(=O)Nc2ccc(F)cc2F)c1	.	.
Cc1onc(-c2ccccc2Cl)c1C(=O)Nc1cccc2ccc(-n3ccnc3)nc12	.	.
COc1cccc(CNC(=O)c2nc(-c3ccc(C)cc3)n3c2CCCCC3)c1	74	.
Cn1nc(C(=O)N2CCC3(CC2)NC(=O)N(Cc2ccccc2)C3=O)c2ccccc21	.	.
O=C(c1ccc(Cl)s1)N1CCc2c(nc3cc[nH]n3c2=O)C1	.	.
Cc1ccccc1OCc1nc(C#N)c(NCCCn2ccnc2)o1	.	.
CC12CCC(C(=O)Nc3nccs3)(CC1=O)C2(C)C (centres undefined)	.	.
COc1ccc(C(CC(=O)O)NC(=O)c2ccccc2Cl)cc1OC (centres undefined)	.	.
CCN(CC)c1ccc(/C=C2\C(=O)c3ccc(C(=O)O)cc3C2=O)cc1	62	.
CC(=O)C1=C(C)NC(SCC(=O)c2cccc(Cl)c2)=C(C#N)C1c1sccc1C (centres undefined)	.	100
C[n+]1ccc(/C=C/c2ccc3c(c2)OCO3)c2ccccc21	.	.
COc1ccccc1C(=O)Oc1cc(C)[nH]c(=O)c1[N+](=O)[O-]	.	.
Cn1ccc2c(-c3cccnc3)cc3c(c21)C1CCC3C1 (centres undefined)	.	.
CC(=O)c1c(C(C)=O)c(C)n(-c2cc(C)c(C)cc2N)c1C	.	.
Cc1c(CN2CCC(C(O)c3ccccn3)CC2)cnn1C (centres undefined)	.	.
Cc1ccc(C(=O)O)cc1-c1ccc(/C=C2\SC(=O)NC2=O)o1	.	.
COc1cc(OC)c(OC)cc1CN1CCc2nc(N3CCN(C)CC3)ncc2C1	.	.
SMILES	mHTT-CaM PPI inh	Pf apPOL block
COc1ccc(-c2c(C)[nH]n3c(=O)cc(-c4ccc([N+](=O)[O-])cc4)nc23)cc1	53.2	.
O=C1NC(=O)C(=Cc2cccn2-c2ccc(Cl)cc2)C(=O)N1	66.0	.
CCn1ccc2c(cc(C(=O)Nc3cccc(C(F)(F)F)c3)n2C)c1=O	.	.
Cc1cc(C)cc(N=C2NC(=O)/C(=C/c3ccccc3)S2)c1	.	.
O=[N+]([O-])c1ccc(N2CCCCCC2)nc1	.	99
CC(C)CN1CCC(C(=O)N2CCCC2)CC1	.	87.8
CCc1ccc(C2=CC(c3cc(OC)ccc3OC)n3ncnc3N2)cc1 (centres undefined)	.	.
CC1=NN(C(=O)c2ccccc2F)C(O)(c2ccc(Cl)cc2)C1 (centres undefined)	.	.
CC1=NN(c2ccc(I)cc2)C(=O)/C1=C/c1ccc(N(C)C)cc1	57.0	.
Cc1ccc(CN2CCCC2c2cc(C(C)C)no2)s1 (centres undefined)	.	.
Cc1cc(C)cc(NC(=O)Cn2cnc(C)c(C)c2=O)c1	.	.
Cc1nnc(NC(=O)Cn2c(=O)oc3ccccc32)nc1C	.	.
